Test systems include RPMI-8226 leukemia; OVCAR-8 ovarian; OVCAR-5 ovarian; OVCAR-4 ovarian; SK-OV-3 ovarian; IGROV1 ovarian; OVCAR-3 ovarian; HS 578T breast; NCI/ADR-RES ovarian; T-47D breast; BT-549 breast; MDA-MB-435 melanoma; SW-620 colon; MCF7 breast; HCT-116 colon; HCC-2998 colon; KM12 colon.
Common to all, as to test: NCI-60 one-dose screen, 48 h (100 = growth as untreated, 0 = no growth, -100 = all killed)
Settings in all cases: 10 µM unless noted

Compounds without any hit were thinned out: in the full panel of roughly 83,000, 20% have a hit.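 Activity criterion: percent growth below 10, measured after cells in 96-well plates were exposed to a single compound concentration for 48 hours.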 A number with no mark means an inactive call. Active and inactive are the calls of the source.

Regarding `O=C(Nc1ccc(Cl)cc1)Nc1ccc(Nc2nncc3ccccc23)cc1`, the growth was 8.62% (active) in the experiment on RPMI-8226 leukemia; 18.2% with OVCAR-8 ovarian; 85.6% with OVCAR-5 ovarian; 11.1% with OVCAR-4 ovarian; 38.2% in the experiment on SK-OV-3 ovarian; 39.7% in the experiment with IGROV1 ovarian. Besides, the growth was 17.6% in the experiment with OVCAR-3 ovarian; 58.3% with HS 578T breast; 36.2% in the experiment with NCI/ADR-RES ovarian; -6.32% (active) in the experiment with T-47D breast; 15.7% in the experiment on BT-549 breast; 13.7% with MDA-MB-435 melanoma. Also, the growth in the experiment with SW-620 colon is 27%; in the experiment with MCF7 breast, 5.46% (active); with HCT-116 colon it was 15.2%; with HCC-2998 colon, 30.7%; with KM12 colon, 18.9%.

For `COc1cc(C2C=C(c3ccc(C)cc3)Nc3nc(SC)[nH]c(=O)c32)ccc1Oc1ccnc2cc(Cl)ccc12` (stereo unspecified), the growth is 65.6% with RPMI-8226 leukemia; 83.4% in the experiment with OVCAR-8 ovarian; 84.3% in the experiment on OVCAR-5 ovarian; 86.3% in the experiment with OVCAR-4 ovarian; 106% in the experiment with SK-OV-3 ovarian; 90.5% in the experiment with IGROV1 ovarian. Further, the growth in the experiment with OVCAR-3 ovarian was 81.1%; in the experiment on HS 578T breast, 90.8%; in the experiment with NCI/ADR-RES ovarian, 72.6%; in the experiment with T-47D breast it was 82.3%; in the experiment with BT-549 breast, 87.9%; in the experiment on MDA-MB-435 melanoma, 55.3%. Further, the growth is 93.3% with SW-620 colon; 56.9% in the experiment on MCF7 breast; 64.5% in the experiment with HCT-116 colon; 95.9% in the experiment on HCC-2998 colon; 60.5% in the experiment with KM12 colon.

With `O=C(Nc1ccc(Oc2ccc(NC(=O)Nc3ccc([N+](=O)[O-])cc3)cc2)cc1)Nc1ccc([N+](=O)[O-])cc1`, the growth in the experiment on RPMI-8226 leukemia was -53.5% (active); in the experiment on OVCAR-8 ovarian it was 10.1%; with OVCAR-5 ovarian, 6.63% (active); with OVCAR-4 ovarian it was 34.5%; with SK-OV-3 ovarian, 12.8%; with IGROV1 ovarian, -13.2% (active). Further, the growth in the experiment with OVCAR-3 ovarian was 8.26% (active); in the experiment on HS 578T breast it was 23.3%; in the experiment on NCI/ADR-RES ovarian, 8.82% (active); in the experiment with T-47D breast, 1.54% (active); in the experiment with BT-549 breast it was -21.5% (active); in the experiment with MDA-MB-435 melanoma, 5.67% (active). The growth in the experiment with SW-620 colon is 10.8%; in the experiment on MCF7 breast it was -7.4% (active); in the experiment on HCT-116 colon, -6.3% (active); in the experiment with KM12 colon it was -5.89% (active).

As to `Cc1[nH]n(C(N)=S)c(=O)c1N=Nc1ccc(F)c(Cl)c1`, the growth in the experiment on RPMI-8226 leukemia is 78.2%; in the experiment with OVCAR-8 ovarian, 91.2%; in the experiment on OVCAR-5 ovarian it was 102%; in the experiment with OVCAR-4 ovarian, 94.9%; with SK-OV-3 ovarian it was 280%; in the experiment on IGROV1 ovarian, 102%. Further, the growth with OVCAR-3 ovarian was 88.3%; with HS 578T breast, 127%; in the experiment on NCI/ADR-RES ovarian it was 117%; in the experiment on T-47D breast, 249%; in the experiment on BT-549 breast, 143%; with MDA-MB-435 melanoma, 107%. The growth with SW-620 colon was 111%; in the experiment with MCF7 breast, 103%; in the experiment on HCT-116 colon, 95.5%; in the experiment on HCC-2998 colon it was 95.7%; in the experiment with KM12 colon, 90%.

For the compound `COc1cc2c(-c3nc4cc(Cl)c(F)cc4s3)cc(=O)oc2c(C)c1OC`, the growth in the experiment on RPMI-8226 leukemia was -56% (active); in the experiment on OVCAR-8 ovarian, -58.8% (active); with OVCAR-5 ovarian, -65.5% (active); in the experiment on OVCAR-4 ovarian it was -92.9% (active); in the experiment on SK-OV-3 ovarian, -85% (active); in the experiment with IGROV1 ovarian it was -43.6% (active). Also, the growth was -98.6% (active) with OVCAR-3 ovarian; -0.186% (active) in the experiment with HS 578T breast; -10% (active) in the experiment with NCI/ADR-RES ovarian; -14.1% (active) with T-47D breast; -81.8% (active) in the experiment on BT-549 breast; -57.8% (active) in the experiment on MDA-MB-435 melanoma. Also, the growth is -58.3% (active) in the experiment on SW-620 colon, -57.8% (active) in the experiment with MCF7 breast, -2.68% (active) with HCT-116 colon and -89.7% (active) in the experiment with KM12 colon.

For the compound `C[C@]12CC[C@@H]3c4ccc(O)cc4CC[C@H]3[C@@H]1CC[C@@H]2NS(=O)(=O)c1cccc(Br)c1`, the growth is 44.4% in the experiment with RPMI-8226 leukemia; 67% in the experiment with OVCAR-8 ovarian; 97.7% with OVCAR-5 ovarian; 53.9% with OVCAR-4 ovarian; 90.7% in the experiment on SK-OV-3 ovarian; 53.1% in the experiment on IGROV1 ovarian. Moreover, the growth in the experiment on OVCAR-3 ovarian is 58.8%; in the experiment with HS 578T breast, 73.8%; in the experiment with NCI/ADR-RES ovarian, 56.2%; in the experiment on T-47D breast it was 37.4%; in the experiment with BT-549 breast, 69.2%; in the experiment on MDA-MB-435 melanoma, 48.4%. Moreover, the growth in the experiment with SW-620 colon is 81.4%; with MCF7 breast, 37.5%; in the experiment with HCT-116 colon, 44.2%; in the experiment on HCC-2998 colon, 89.4%; with KM12 colon it was 51.2%.

For the compound `CN(C)c1ccc2[nH]c3c(C(N)=O)cc(=O)c(=O)c=3oc2c1`, the growth was 5% (active) in the experiment on RPMI-8226 leukemia; 25.4% in the experiment with OVCAR-8 ovarian; 89% in the experiment on OVCAR-5 ovarian; 49.1% in the experiment on OVCAR-4 ovarian; 82% in the experiment with SK-OV-3 ovarian; 32.5% with IGROV1 ovarian. For the same compound, the growth in the experiment on OVCAR-3 ovarian is -9.97% (active); with HS 578T breast, 20.4%; with NCI/ADR-RES ovarian, 58.1%; with T-47D breast it was 18.1%; with BT-549 breast it was 45.9%; in the experiment on MDA-MB-435 melanoma it was -70.1% (active). The growth in the experiment on SW-620 colon is 33.8%; with MCF7 breast, 2.37% (active); with HCT-116 colon it was -10.1% (active); in the experiment with HCC-2998 colon it was 97.7%; with KM12 colon, 96.3%.

`Cc1ccc(NC(=O)COC(=O)c2ccc(S(=O)(=O)N3CCCCCC3)cc2)cc1`: the growth in the experiment on RPMI-8226 leukemia was 97.6%; with OVCAR-8 ovarian, 98.8%; in the experiment with OVCAR-5 ovarian, 84%; in the experiment on OVCAR-4 ovarian, 105%; in the experiment on SK-OV-3 ovarian, 79.4%; in the experiment with IGROV1 ovarian, 101%. The growth was 106% in the experiment on OVCAR-3 ovarian; 113% with HS 578T breast; 105% in the experiment on NCI/ADR-RES ovarian; 5.22% (active) in the experiment on T-47D breast; 141% in the experiment with BT-549 breast; 107% in the experiment with MDA-MB-435 melanoma. For the same compound, the growth in the experiment on SW-620 colon is 107%; in the experiment on MCF7 breast, 102%; in the experiment on HCT-116 colon it was 103%; in the experiment on HCC-2998 colon it was 91.5%; with KM12 colon, 97.7%.

On to `CN(C)c1ccc(/C=C(\C#N)c2nc3ccccc3c(=O)[nH]2)cc1`, for which the growth is 140% in the experiment with RPMI-8226 leukemia; 97.1% in the experiment with OVCAR-8 ovarian; 86.8% with OVCAR-5 ovarian; 29.9% in the experiment on OVCAR-4 ovarian; 114% with SK-OV-3 ovarian; -10.8% (active) with IGROV1 ovarian. The growth in the experiment with OVCAR-3 ovarian is 114%; with HS 578T breast, 71.4%; in the experiment on NCI/ADR-RES ovarian, 76.9%; in the experiment on T-47D breast it was 92.1%; in the experiment with BT-549 breast, 87.9%; in the experiment with MDA-MB-435 melanoma it was 86.7%. The growth in the experiment with SW-620 colon was 82.6%; in the experiment with MCF7 breast it was 73.5%; with HCT-116 colon, 76.9%; in the experiment on HCC-2998 colon it was 84.8%; in the experiment on KM12 colon it was 79.9%.

The values above are taken from PubChem BioAssay (NCI).
